Measured values taken from PubChem BioAssay (NCATS).
Records with an inconclusive call do not appear. Entries that show only a call come without a potency. Values without a mark were called inactive. The source made the active and inactive calls. Calls follow the shape of the dose curve; as a rule, active = well fitted curve in the direction sought with a large enough effect; inconclusive = small, poorly fitted or top-dose-only effect, or another doubt; inactive = no such curve, though single readings can be large; an effect the other way counts as inactive or inconclusive.

Tests used:
[1] = target: Rap guanine nucleotide exchange factor 3 (Homo sapiens) (UniProt O95398); test: Confirmatory qHTS for agonist of cAMP-regulated guanine nucleotide exchange factor 3 (EPAC1) (AID 1645881);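 also: EPAC1 catalysed release of BODIPY-GDP from Rap1B seen as fluorescence loss; nearly all actives have a fitted effect of over 75% in size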
[2] = target: Rap guanine nucleotide exchange factor 4 (Homo sapiens) (UniProt Q8WZA2); test: Confirmatory qHTS for antagonist of cAMP-regulated guanine nucleotide exchange factor 4 (EPAC2) (AID 1645885); also: nearly all actives have a fitted effect of over 25% in size; also: potency is read from the fitted curve at half-maximal effect
[3] = target: Rap guanine nucleotide exchange factor 3 (Homo sapiens) (UniProt O95398); test: Counterscreen qHTS for antagonist of cAMP-regulated guanine nucleotide exchange factor 3 (EPAC1) (AID 1645888);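 also: fluorescence loss as bound BODIPY-GDP is released from Rap1B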
Method in brief: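 Rap1B-BODIPY-GDP 250 nM + GDP 50 uM; cpds 7-pt, final 9.74 nM–152 uM (activator mode) or from 7.32 nM upwards (inhibitor mode); RT; FI 480/540 nm at 5 and 30 min, then ± cAMP, reread.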

Rap guanine nucleotide exchange factor 4 (Homo sapiens), sequence (Q8WZA2 whole entry, looked up): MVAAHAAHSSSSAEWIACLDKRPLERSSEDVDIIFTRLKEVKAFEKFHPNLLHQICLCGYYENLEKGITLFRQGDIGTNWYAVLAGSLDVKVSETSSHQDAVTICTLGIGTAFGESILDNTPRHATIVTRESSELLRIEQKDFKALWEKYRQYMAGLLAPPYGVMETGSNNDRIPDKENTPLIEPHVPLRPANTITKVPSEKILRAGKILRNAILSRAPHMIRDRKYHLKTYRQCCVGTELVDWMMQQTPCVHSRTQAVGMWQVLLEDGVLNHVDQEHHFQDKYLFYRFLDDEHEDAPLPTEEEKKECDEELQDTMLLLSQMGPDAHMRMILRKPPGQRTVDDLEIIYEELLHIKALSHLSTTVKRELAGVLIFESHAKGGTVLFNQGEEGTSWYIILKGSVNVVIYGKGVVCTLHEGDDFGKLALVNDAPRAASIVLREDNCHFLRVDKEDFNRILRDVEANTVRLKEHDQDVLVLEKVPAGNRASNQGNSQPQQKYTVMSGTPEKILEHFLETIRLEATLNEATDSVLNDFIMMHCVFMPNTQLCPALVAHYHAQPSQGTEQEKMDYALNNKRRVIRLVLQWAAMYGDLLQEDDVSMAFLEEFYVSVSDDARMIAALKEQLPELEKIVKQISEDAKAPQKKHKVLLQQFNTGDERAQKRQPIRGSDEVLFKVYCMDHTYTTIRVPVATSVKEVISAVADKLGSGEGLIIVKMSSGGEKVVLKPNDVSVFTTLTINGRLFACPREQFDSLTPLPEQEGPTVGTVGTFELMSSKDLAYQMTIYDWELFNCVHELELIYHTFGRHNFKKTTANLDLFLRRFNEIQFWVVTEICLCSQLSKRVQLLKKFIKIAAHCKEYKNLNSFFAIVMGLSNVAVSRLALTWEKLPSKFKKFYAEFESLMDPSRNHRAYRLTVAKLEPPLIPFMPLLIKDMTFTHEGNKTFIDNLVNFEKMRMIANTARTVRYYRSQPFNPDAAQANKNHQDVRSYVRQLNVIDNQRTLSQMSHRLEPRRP
Rap guanine nucleotide exchange factor 3 (Homo sapiens), sequence (O95398 whole entry, looked up): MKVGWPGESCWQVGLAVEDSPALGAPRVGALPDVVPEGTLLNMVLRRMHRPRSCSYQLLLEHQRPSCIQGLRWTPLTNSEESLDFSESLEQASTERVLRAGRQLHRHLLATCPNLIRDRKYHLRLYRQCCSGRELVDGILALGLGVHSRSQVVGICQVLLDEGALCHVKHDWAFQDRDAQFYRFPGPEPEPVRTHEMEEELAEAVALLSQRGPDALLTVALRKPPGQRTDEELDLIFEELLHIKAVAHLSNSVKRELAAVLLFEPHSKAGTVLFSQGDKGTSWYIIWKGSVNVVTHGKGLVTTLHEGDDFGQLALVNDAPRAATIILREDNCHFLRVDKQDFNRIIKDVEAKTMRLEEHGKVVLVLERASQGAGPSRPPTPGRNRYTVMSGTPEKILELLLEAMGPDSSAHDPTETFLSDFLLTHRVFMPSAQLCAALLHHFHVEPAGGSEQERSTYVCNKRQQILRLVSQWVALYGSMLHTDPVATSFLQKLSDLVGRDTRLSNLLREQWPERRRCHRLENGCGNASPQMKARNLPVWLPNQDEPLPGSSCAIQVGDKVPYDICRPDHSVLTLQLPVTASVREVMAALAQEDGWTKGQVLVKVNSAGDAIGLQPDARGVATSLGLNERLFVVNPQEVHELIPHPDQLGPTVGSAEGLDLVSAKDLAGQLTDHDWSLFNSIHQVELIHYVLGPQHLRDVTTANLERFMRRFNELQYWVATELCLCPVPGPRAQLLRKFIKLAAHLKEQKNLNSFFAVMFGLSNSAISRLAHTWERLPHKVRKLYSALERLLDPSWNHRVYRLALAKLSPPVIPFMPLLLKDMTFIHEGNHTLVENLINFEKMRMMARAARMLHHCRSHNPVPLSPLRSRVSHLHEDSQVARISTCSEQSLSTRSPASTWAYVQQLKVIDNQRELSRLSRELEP

SMILES | Potency [1] | outcome [2] | Potency [2] | Potency [3] | activity change, negative = inhibition [3]
Cc1ccc(C)c(CN2C(=O)C(O)(c3c[nH]c4ccccc34)c3ccccc32)c1 (stereo unspecified) | inactive | inactive [at 12.7 µM] | – | – | –
COc1ccc(C(=O)NCCn2cc(SCc3cccc(F)c3)c3ccccc32)cc1OC | inactive | – | inactive | inactive | –
Nc1nc(CSc2ccc(Cl)cc2)nc(N2CCCCC2)n1 | inactive | – | inactive | inactive | –
COc1ccc(Cl)cc1C1CC(=O)Nc2cc3c(cc21)OCCO3 (stereo unspecified) | inactive | – | inactive | inactive | –
N#C/C(=C\c1ccc(-c2ccccc2C(=O)O)o1)c1nc2ccccc2[nH]1 | inactive | inactive [at 12.7 µM] | – | inactive | –
Cc1ccc(-c2nc3ccc(C)cn3c2Cc2cccc(F)c2)cc1 | inactive | – | inactive | inactive | –
Cc1cc(C)c2c(CN3CCCC3)cc(=O)oc2c1 | inactive | – | inactive | inactive | –
O=C(CSc1nc2ccccc2o1)N/N=C/c1ccc(O)c(O)c1 | inactive | – | inactive | inactive | –
Cc1ccc2c(c1)-c1c(cnn1CC(=O)N1CCN(c3cccc(C(F)(F)F)c3)CC1)CO2 | inactive | inactive [at 12.7 µM] | – | inactive | –
CCc1ccc(CNC(=O)Cn2nc(C)n3c(cc4cc(C)ccc43)c2=O)cc1 | inactive | inactive [at 12.7 µM] | – | inactive | –
CCOc1cc2c(cc1/C=C/c1noc(C)c1[N+](=O)[O-])OC(C)C2 (stereo unspecified) | inactive | – | inactive | – | -13.8% [at 30.8 µM]
CCOC(=O)Nc1cc2c(c(N)n1)N=C(c1ccccc1)CN2 | inactive | – | inactive | inactive | –
Cc1nc2ccccc2c2oc(C(=O)Nc3ccc4c(c3)OCCO4)cc12 | inactive | – | inactive | inactive | –
COc1ccc(Cl)cc1NC(=O)COC(=O)c1cc(NS(=O)(=O)c2cccs2)ccc1O | inactive | – | inactive | inactive | –
O=c1[nH]c(Nc2ccc(F)cc2)cc2ccccc12 | inactive | – | inactive | inactive | –
Cc1cccc(C)c1Nc1c(-c2ccc(Cl)s2)nc2ncccn12 | inactive | – | inactive | inactive | –

SMILES | Potency [1] | outcome [2] | Potency [2] | Potency [3] | activity change, negative = inhibition [3]
O=C1NNC(c2ccccc2)=N/C1=C\c1ccccc1Cl | inactive | – | inactive | inactive | –
O=C(Cn1c(=O)c2ccccc2n(CC(=O)Nc2ccc(Cl)cc2)c1=O)NCCc1ccccc1 | inactive | – | inactive | inactive | –
O=C(Nc1cccc(S(=O)(=O)NCc2ccco2)c1)c1cc(-c2ccccc2)nc2ccccc12 | inactive | – | inactive | inactive | –
CCOc1ccccc1C(=O)N1CCc2cc(OC)c(OC)cc2C1COc1ccc(OC)cc1 (stereo unspecified) | inactive | – | inactive | inactive | –
O=C(c1ccccc1Cc1ccccc1)N1CCN(S(=O)(=O)c2ccccc2Br)CC1 | inactive | – | inactive | inactive | –
Cc1nn(-c2ccccc2)c2nc(N)c(C#N)c(-c3ccc(O)c(O)c3)c12 | inactive | – | inactive | inactive | –
CCn1c(SCC(=O)c2ccc(O)c(O)c2)nnc1-c1ccccc1OC | inactive | – | 9.53 µM (active) | inactive | –
OC(c1ccc2ccccc2n1)c1c(Cl)cccc1Cl (stereo unspecified) | inactive | – | inactive | inactive | –
O=C(Nc1ccc(-c2cn3ccccc3n2)cc1)c1cccs1 | inactive | – | inactive | inactive | –
Cc1ccccc1C1(O)c2ccccc2-c2ccccc21 | inactive | – | inactive | inactive | –
Cc1cc[n+](-c2[nH]c(=O)sc2/C=N/N=C(\[O-])c2ccccc2)cc1 | inactive | – | inactive | – | –
COc1cccc2cc(/C(=N/O)c3ccccc3)oc12 | inactive | – | inactive | inactive | –
Cc1ccc2c(c1)N(Cc1cccc(Cl)c1)C(=O)c1cccnc1O2 | inactive | – | 47.8 µM (active) | inactive | –
COc1ccccc1CN(C)C(=O)C(c1ccccc1)c1ccccc1 | inactive | – | inactive | inactive | –
COc1cccc(-c2nc(N3CCN(c4ccccc4)CC3)c3ccccc3n2)c1O | inactive | – | inactive | inactive | –
